Source: PubChem (several laboratories)
PABP1 MLLE inh: blocks PAM2 peptide binding to the PABP1 MLLE domain | 360,000 tested, 0.36% active | inhibition, % at 20 µM | GST-MLLE / FITC-PAM2 fluorescence polarization; in the data active = inhibition above about 35%, passing the limit was not always enough;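 also: plate controls were DMSO wells with GST-MLLE for no effect and wells lacking GST-MLLE protein for full effect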
PABP polyA inh: PABP-poly(A) binding inhibition; PABP-poly(A) RNA binding, fluorescence polarization; calls only at 35 µM; P11940; 290,000 tested, 1% active;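 also: calls also rest on retests at 20 µM and on dose response follow-up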
eIF4E 4G PPI: inhibitors of eIF4E and eIF4G interaction in translation initiation; P63073+Q04637; TR-FRET eIF4E-eIF4GI(517-606) binding, 2 h; inhibition, % at 21.7 µM; 220,000 tested, 0.37% active;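 active = inhibition above about 30%, limit read from the data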;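 also: 0% = full FRET control wells and 100% = background wells lacking eIF4GI fragment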
eIF4H FP inh: inhibitors of RNA binding by human eIF4H. eIF4H fluorescence polarization binding assay. inhibition, % at 35 µM. 290,000 tested, 0.94% active. AID 2012;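 also: calls also rest on retests at 20 µM and on dose response follow-up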
14-3-3 Bad PPI: disrupts binding of bovine 14-3-3 zeta to phospho-Bad peptide. AID 781. P63103. 220,000 tested, 0.71% active. inhibition, % at 21.7 µM. TR-FRET 14-3-3zeta/Dy647-pBad peptide displacement, 1 h;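 active = inhibition above about 70%, limit read from the data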;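 also: 0% = full 14-3-3 plus peptide FRET controls and 100% = background without 14-3-3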
Active calls of the source: *; i = inactive; u = inconclusive; x = no result given; + = active, no number. In the library only some 1.9% were active in any assay of this set; here they are far more common. Unless noted, no rule for the calls is given here.

SMILES | PABP1 MLLE inh | PABP polyA inh | eIF4E 4G PPI | eIF4H FP inh | 14-3-3 Bad PPI
COc1ccc2[nH]c(=O)c(C(c3nnnn3CC3CCCO3)N3CCc4ccccc4C3)cc2c1 (centres undefined) | 36.7 | i | x | 1.6 | x
NS(=O)(=O)c1ccc(NC(=S)Nc2ccc(S(=O)(=O)N3CCCC3)cc2)cc1 | 43.1* | i | -2.1 | 10.8 | -7.7
Cc1nc(CC(=O)N/N=C/c2ccc(OCC(=O)O)cc2)cs1 | -0.7 | i | -4.7 | 7.1 | 12.7
COc1ccccc1N=c1oc2c(OC)cccc2cc1C(=O)NCc1ccco1 | -11.3 | i | -7.0 | 14.8 | 12.1
CCOC(=O)C1=C(C)N(C)C(=O)NC1c1cc2c(cc1[N+](=O)[O-])OCO2 (centres undefined) | 14.1 | + | 0.5 | 93.4* | -12.3
Cc1ccncc1CNC(=O)c1ccccc1 | 7.8 | x | x | x | x
Cc1ccsc1C(=O)N1CCC1(C)C(=O)NCCC#N (centres undefined) | -3.4 | x | x | x | x
CCOc1ccc(C(=O)C[n+]2ccc(C(=O)NCCO)cc2)cc1 | -7.8 | i | x | -3.2 | x
COc1ccccc1NC(=O)CN1CC(=O)Nc2ccccc21 | -11.6 | + | -0.4 | -9.1 | -8.4
Cc1cccc(N2CCN(C(=O)c3ccc4nc(-c5ccco5)c(-c5ccco5)nc4c3)CC2C)c1 (centres undefined) | 11.5 | + | -9.1 | 92.8* | -5.1
Cc1cc(=O)n(CC(C)C)c(O)c1C#N | -1.1 | + | -1.8 | 119.2* | 74.5*
C[n+]1ccccc1/C=C/c1ccccc1Cl | -94.1 | + | x | 78.8* | x
O=C(Cc1cccs1)Nc1ccc(S(=O)(=O)N2CCCC2)cc1 | -7.4 | i | 33.2* | 19.9 | 33.4
CC(=O)c1ccc(OC(=O)COc2ccccc2)cc1 | 14.2 | i | x | -1.7 | x
N#Cc1c(-c2ccco2)ccn(Cc2cccc(F)c2)c1=O | -1.9 | + | -0.4 | 69.9* | -7.2
O=C(Nc1ccc2nc(-c3ccco3)c(-c3ccco3)nc2c1)N1CCN(c2ccccn2)CC1 | 48.7* | + | 1.3 | 106.0* | -3.1
O=C1CCNc2cc3ccccc3cc21 | 24.4 | + | -4.2 | 82.2* | -22.5
CC(C)(C)Cc1c(C2CCCCC2)nc2ccc(Cl)cn12 | -16.0 | x | x | x | x
Cc1c(Br)cc(C(=O)O)c(C)c1C | 2.9 | i | 7.0 | 6.2 | 12.3
Cc1ccc(C(C)C)c(OCC(=O)NCC(c2cccs2)N2CCOCC2)c1 (centres undefined) | -7.8 | x | x | x | x
Cc1nnc(NCC=Cc2ccccc2)s1 | -138.6 | x | x | x | x
c1ccc(COc2ccc(-c3cc4nc(NCCN5CCOCC5)ccn4n3)cc2)cc1 | -30.0 | x | x | x | x
CN1CCN(C(=O)c2cnc(Cc3c[nH]c4ccccc34)c(I)c2)CC1 | -15.6 | x | x | x | x
COc1ccc2nc(Cl)c(C3CC(c4ccco4)=NN3C(=O)CCC(=O)O)cc2c1 (centres undefined) | -2.4 | i | -0.8 | 92.4* | -3.2
O=C(O)C1Nc2c(cccc2C(F)(F)F)C2C=CCC12 (centres undefined) | x | + | x | 80.1* | x
SMILES | PABP1 MLLE inh | PABP polyA inh | eIF4E 4G PPI | eIF4H FP inh | 14-3-3 Bad PPI
N=c1c(C(=O)NCc2ccco2)cc2c(=O)n3ccccc3nc2n1CC1CCCO1 (centres undefined) | 47.2* | x | x | x | x
CN1CCN(C(=S)NC(=O)c2ccc(S(=O)(=O)N3CCOCC3)cc2)CC1 | 40.2* | i | -2.2 | -6.5 | -7.2
Cc1cccnc1NC(=O)CNC(=O)c1cccs1 | -12.2 | x | x | x | x
Cc1ccccc1-n1c(SCC(=O)N/N=C/c2c(C)nn(-c3ccccc3)c2C)nc2ccccc2c1=O | 37.0 | i | -1.1 | 1.1 | 88.8*
O=C(COC(=O)COc1ccc(Cl)cc1Cl)NC1CCS(=O)(=O)C1 (centres undefined) | -0.5 | x | x | x | x
O=C(CSc1n[nH]c(-c2ccccc2)n1)Nc1ccccc1O | -10.7 | i | x | 7.2 | x
O=C(NNS(=O)(=O)c1ccc(F)cc1)C1CCN(Cc2cccc(F)c2)CC1 | -11.6 | i | -2.3 | 1.0 | -6.1
CCn1c(C)c(C(C)=O)c(N2CCN(c3ccc(OC)cc3)CC2)nc1=S | -86.8 | i | 5.8 | 83.4 | -8.4
CSc1nc(Cl)cc(=O)[nH]1 | 7.7 | i | -1.4 | 6.7 | -5.6
